The source of these data is PubChem BioAssay AID493067 (National Center for Advancing Translational Sciences (NCATS), 2011).

Results filed as inconclusive are left out. Activity calls are given as the source filed them. The call rests on the fitted dose curve; in most records, active means well fitted activation curve with a large enough effect; inconclusive means small, poorly fitted or top-dose-only effect; inactive means flat fitted curve, though single readings scatter.

The nature of the test: Confirmation Concentration-Response Assay for qHTS Assay for Epigenetic Modulators. As to conditions: murine C127i LDR cells, GFP reporter derepression, 30 h. The source says:
NIH Molecular Libraries Screening Centers Network [MLSCN] NIH Chemical Genomics Center [NCGC] MLSCN Grant: 1 X01 MH079860-01 Assay Provider: Elisabeth D. Martinez, University of Texas SW Medical Center NCGC Assay Overview: This assay, used for the primary screen, was employed here to confirm actives identified from the Locus Derepression (LDR) assay (PubChem AID 1865). The LDR assay detects the derepression of a GFP reporter that is stably integrated in a region of the genome of murine c127i mammary cells that is presumably silenced. Compounds that derepress or induce this reporter locus are identified by enumerating GFP positive cells using an Acumen Explorer Ex3 (TTP Labtech) laser-scanning microplate cytometer.
NCGC Assay Protocol Summary: Three hundred LDR cells in 5 uL per well were dispensed into black, clear-bottom 1536-well plates. Twenty-three nL compound was transferred to the assay plate and cells were incubated 30 hours at 37 C. Medium was removed, cells were washed two times with PBS, and GFP-positive cells were enumerated as fluorescent objects between the sizes of 20 to 120 um width and depth using an Acumen Explorer Ex3 (TTP Labtech) laser-scanning microplate cytometer. For further details, see Johnson, RL, Huang, W, Jadhav, A, Austin, CP, Inglese, J, Martinez, ED (2008). A quantitative high-throughput screen identifies potential epigenetic modulators of gene expression. […]

Consider `O=C1NC(=O)N(CCc2ccc(F)cc2)C(=O)/C1=C/C=C/c1ccccc1`, for which the Potency was 12.6 µM (active).
